Experimental data as given in article PMC5540273 (PLoS ONE, 2017).

What was measured:
Details in all cases: concentration: 1 μM, replicates: in singlicate; n = 1
ALK = system: ALK
AMPK-alpha1 = system: T1, AMPK-alpha1
T1 construct: gene PRKAA1

AMPK-alpha2 = system: T2, AMPK-alpha2
T2 construct: gene PRKAA2

ANKK1 = system: ANKK1
ARK5 = system: T3, ARK5
T3 construct: gene NUAK1

ASK1 = system: T4, ASK1
T4 construct: gene MAP3K5

ASK2 = system: T5, ASK2
T5 construct: gene MAP3K6

AURKA = system: AURKA
AURKB = system: AURKB
AURKC = system: AURKC
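Note: KINOMEscan kinase panel screen.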

Row | Compound | %Inh (ALK) [%] | %Inh (AMPK-alpha1) [%] | %Inh (AMPK-alpha2) [%] | %Inh (ANKK1) [%] | %Inh (ARK5) [%] | %Inh (ASK1) [%] | %Inh (ASK2) [%] | %Inh (AURKA) [%] | %Inh (AURKB) [%] | %Inh (AURKC) [%]
1 | COc1cccc(-n2cnc3c(N)ncnc32)c1 [SKF-97416] | 56 | 2 | 15 | 14 | 0 | 4 | 35 | 0 | 31 | 5
2 | CCC(=O)c1c(-c2ccccc2)c2cc(Cl)ccc2c(=O)n1Cc1cc(S(C)(=O)=O)n(CC(N)=O)n1 | 0 | 0 | 0 | 0 | 0 | 0 | 0 | 0 | 0 | 0
3 | CCC(=O)c1c(-c2ccccc2)c2cc(Cl)ccc2c(=O)n1Cc1cc(S(C)(=O)=O)n(CCC(C)(C)O)n1 | 0 | 19 | 15 | 8 | 10 | 15 | 8 | 16 | 17 | 12
4 | COc1cc(OC)cc(-c2cc3cnc(N)nc3nc2NC(=O)NC(C)(C)C)c1 | 0 | 0 | 15 | 0 | 0 | 0 | 0 | 0 | 0 | 0
5 | COc1ccc(-c2coc3ccc(-c4nnc(SCc5cccc(C#N)c5)o4)cc23)cc1 | 0 | 7 | 0 | 19 | 16 | 9 | 6 | 22 | 12 | 0
6 | O=C(Nc1n[nH]c2nc(-c3ccccc3)c(Cl)cc12)C1CC1 [SB-734909] | 15 | 0 | 10 | 19 | 1 | 0 | 21 | 28 | 33 | 25
7 | CCc1ccc(-c2ccc3c(c2)-c2nn(C)cc2S(=O)(=O)N3C)cc1 | 10 | 0 | 9 | 0 | 13 | 0 | 0 | 0 | 6 | 0
8 | Cn1c(=O)c(F)c(Nc2ccc(I)cc2F)c2c(=O)n(OC[C@H](O)CO)cnc21 | 0 | 0 | 13 | 0 | 0 | 0 | 0 | 0 | 9 | 30
9 | CCC(=O)c1c(-c2ccccc2)c2cc(Cl)ccc2c(=O)n1Cc1cc(C(=O)NC2CC2)n(C)n1 | 32 | 22 | 5 | 0 | 0 | 0 | 0 | 22 | 26 | 0
10 | COC(=O)c1c(-c2ccccc2)c2cc(Br)ccc2c(=O)n1Cc1ccc(NC(=O)CCC(=O)O)cc1 | 52 | 21 | 22 | 0 | 0 | 2 | 0 | 0 | 9 | 0
11 | CN1C(=O)C(Nc2ccccc2)=C(c2ccccc2)C1=O [SB-300079] | 7 | 0 | 1 | 15 | 0 | 0 | 0 | 0 | 21 | 0
12 | O=C(NCCNc1ccnc(Nc2ccc(F)cc2)n1)Nc1ccc2c(c1)OCO2 [GSK1379882] | 24 | 0 | 2 | 18 | 11 | 14 | 0 | 28 | 0 | 36
13 | CCc1nc(-c2cccc(C)c2)c(-c2ccncc2)s1 | 0 | 0 | 0 | 0 | 17 | 0 | 0 | 0 | 13 | 0
14 | Nc1ncnc2c1ncn2-c1cccc2ccccc12 [SKF-97184] | 0 | 0 | 21 | 0 | 0 | 0 | 0 | 0 | 28 | 0
15 | C[C@@H]1CC[C@H](C(=O)NC2CCCCC2)CN1c1cc(-c2ccc3c(N)n[nH]c3c2)nc(N)n1 [GSK2291363] | 29 | 7 | 14 | 20 | 6 | 9 | 7 |  | 24 | 69
16 | CCC(=O)c1c(-c2ccccc2)c2cc(Cl)ccc2c(=O)n1Cc1ccc(C(=O)O)cc1 | 0 | 0 | 0 | 0 | 6 | 0 | 0 | 0 | 19 | 0
17 | Nc1nc(N)c2nc(-c3ccccc3)[nH]c2n1 [SKF-12778] | 0 | 17 | 14 | 63 | 73 | 7 | 15 | 3 | 13 | 1
18 | Cl.c1ccc(Cn2cnc3cc(Nc4ncnc5ccccc45)ccc32)cc1 [GW272142] | 21 | 0 | 0 | 0 | 0 | 4 | 2 | 0 | 19 | 14

Row | Compound | %Inh (ALK) [%] | %Inh (AMPK-alpha1) [%] | %Inh (AMPK-alpha2) [%] | %Inh (ANKK1) [%] | %Inh (ARK5) [%] | %Inh (ASK1) [%] | %Inh (ASK2) [%] | %Inh (AURKA) [%] | %Inh (AURKB) [%] | %Inh (AURKC) [%]
19 | Cc1nnc(-c2ccc3ncn(-c4ccc(S(C)=O)cc4)c3c2)o1 (stereo not shown) | 6 | 0 | 2 | 0 | 21 | 0 | 0 | 21 | 10 | 5
20 | COc1cccc(C2=C(Nc3cccc(C(=O)O)c3)C(=O)NC2=O)c1 [SB-390770] | 0 | 45 | 16 | 70 | 0 | 5 | 4 | 21 | 31 | 14
21 | COc1cc(Nc2nccc(N3CCC(NC(=O)C4COc5ccccc5O4)C3)n2)cc(OC)c1OC (stereo not shown) [GSK1379761] | 18 | 11 | 0 | 24 | 2 | 0 | 5 | 51 | 72 | 75
22 | CCCC(=O)Nc1n[nH]c2ncc(-c3cccc4ccccc34)cc12 [SB-642057] | 29 | 37 | 19 | 7 | 6 | 9 | 9 | 6 | 24 | 16
23 | Nc1ncnc2c1ncn2-c1cccc(F)c1 [SKF-97560] | 43 | 0 | 0 | 17 | 2 | 18 | 35 | 0 | 6 | 0
24 | COC(=O)c1c(-c2ccccc2)c2cc(Br)ccc2c(=O)n1Cc1ccc(S(C)(=O)=O)cc1 | 52 | 15 | 9 | 0 | 11 | 2 | 0 | 35 | 20 | 0
25 | CC(C)(C)c1ccc(C(=O)Nc2cn3cc(-c4ccccc4)ccc3n2)cc1 | 0 | 0 | 0 | 0 | 13 | 40 | 0 | 48 | 51 | 0
26 | COC(=O)c1c(-c2ccccc2)c2cc(C)ccc2c(=O)n1Cc1ccccc1 | 0 | 0 | 0 | 0 | 4 | 0 | 0 | 0 | 9 | 0
27 | O=C1NC(=O)C(c2ccccc2)=C1Nc1cccc(O)c1 [SB-390534] | 0 | 0 | 0 | 0 | 0 | 0 | 4 | 12 | 35 | 0
28 | CCC(=O)c1c(-c2ccccc2)c2cc(Cl)ccc2c(=O)n1Cc1cc(S(C)(=O)=O)n(CC(F)F)n1 | 0 | 0 | 8 | 0 | 5 | 0 | 0 | 0 | 11 | 0
29 | Cc1ccc(-c2ccc3c(ccc4sc5c(c43)NC[C@@H](C)N=C5N(C)C)n2)cn1 | 4 | 0 | 0 | 0 | 0 | 0 | 0 | 0 | 0 | 0
30 | O=C(NCc1cccs1)c1cc(C(=O)c2c(Cl)cccc2Cl)c[nH]1 [GW823670] | 0 | 8 | 0 | 0 | 0 | 19 | 0 | 0 | 9 | 1
31 | O=C(Nc1n[nH]c2nc(-c3ccccc3)c(Br)cc12)C1CC1 [SB-708998] | 1 | 12 | 18 | 14 | 0 | 0 | 0 | 7 | 4 | 36
32 | O=c1cc(N2CCOCC2)nc2n(Cc3ccc(F)c(Cl)c3)ccn12 [GSK2297099] | 20 | 0 | 19 | 13 | 14 | 2 | 0 | 0 | 0 | 0
33 | Cc1cccc(-c2nc(Nc3ccc4c(cnn4C)c3)c3ccccc3n2)n1 [GW876731] | 0 | 0 | 17 | 16 | 5 | 0 | 10 | 24 | 6 | 0
34 | COc1cc2nccc(Nc3ccc(OCc4ccc(NC(C)=O)cc4)cc3)c2cc1OC.Cl [GW440135] | 5 | 15 | 10 | 0 | 28 | 3 | 0 | 0 | 0 | 0
35 | COc1cccc(C2=C(N(C)c3ccccc3)C(=O)NC2=O)c1 [SB-334865] | 24 | 6 | 13 | 0 | 1 | 18 | 0 | 11 | 32 | 0
